We go through nine compounds from PubChem BioAssay (NCI).

Some test systems named below: SR leukemia; RPMI-8226 leukemia; OVCAR-8 ovarian; OVCAR-4 ovarian; SK-OV-3 ovarian; OVCAR-3 ovarian; HS 578T breast; NCI/ADR-RES ovarian; T-47D breast; BT-549 breast; MDA-MB-435 melanoma; SW-620 colon; MCF7 breast; HCT-116 colon; HCC-2998 colon; KM12 colon; IGROV1 ovarian; OVCAR-5 ovarian.
Holding throughout (experiment): NCI-60 one-dose screen, 48 h (100 = growth as untreated, 0 = no growth, -100 = all killed)
Common to all, as to conditions: 10 µM unless noted

Molecules are shown by their SMILES. This is part of a sample that, as a whole, favours compounds with a hit. Of some 83,000 tested, about 20% had one in any assay.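 Single-concentration screen, 48 h exposure, 96-well plates. Endpoint: percent growth. Below 10 = active.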 Unmarked numbers belong to inactive results. Calls of active or inactive are those of the source.

For the compound `CC(C)C[C@@H](C(=O)N[C@H](C(=O)OC1CCCC1)c1ccccc1)[C@H](O)C(=O)NO`, the growth with SR leukemia was 51.1%; with RPMI-8226 leukemia, 29%; in the assay with OVCAR-8 ovarian, 52.7%; in the assay with OVCAR-4 ovarian it was 53%; in the assay on SK-OV-3 ovarian it was 67.5%; in the assay with OVCAR-3 ovarian, 43.4%. The growth was 74.6% in the assay on HS 578T breast; 101% in the assay on NCI/ADR-RES ovarian; 36.7% in the assay with T-47D breast; 69.7% in the assay with BT-549 breast; 49.4% in the assay on MDA-MB-435 melanoma; 49.8% in the assay with SW-620 colon. The growth in the assay on MCF7 breast was 43.3%; in the assay with HCT-116 colon, 56.7%; with HCC-2998 colon, 94.4%; in the assay with KM12 colon, 65.7%.
Regarding `Oc1c(Cl)cc(Cl)c2ccc(Cn3cc(-c4cccc(C(F)(F)F)c4)nn3)nc12`, the growth in the assay on SR leukemia was -15.6% (active); in the assay with RPMI-8226 leukemia it was 8.24% (active); in the assay with OVCAR-8 ovarian, 80%; with OVCAR-4 ovarian, 65.9%; with SK-OV-3 ovarian, 107%; in the assay with IGROV1 ovarian, 85.2%. In addition, the growth is 15% with OVCAR-3 ovarian; 74.9% with HS 578T breast; 104% in the assay on NCI/ADR-RES ovarian; 58.9% in the assay with T-47D breast; 75% with BT-549 breast; 73.9% with MDA-MB-435 melanoma. Moreover, the growth was 28.7% with SW-620 colon; 42.3% in the assay with MCF7 breast; 14% with HCT-116 colon; 99.5% in the assay on HCC-2998 colon; 100% in the assay on KM12 colon.
Take `O=C(O)CCCn1c(SCc2c(Cl)cccc2Cl)nc2ccsc2c1=O`: the growth with SR leukemia was 9.9% (active); in the assay with RPMI-8226 leukemia, 19.2%; in the assay with OVCAR-8 ovarian, 28.8%; in the assay on OVCAR-4 ovarian it was 70.7%; in the assay on SK-OV-3 ovarian, 34.3%; with IGROV1 ovarian, 44.9%. For the same compound, the growth in the assay with OVCAR-3 ovarian was -20.4% (active); with HS 578T breast it was 11.9%; in the assay on NCI/ADR-RES ovarian, 4.6% (active); with T-47D breast it was 35.5%; in the assay with BT-549 breast it was 34.2%; with MDA-MB-435 melanoma it was -58.4% (active). For the same compound, the growth was 15.1% in the assay on SW-620 colon; 20.6% in the assay on MCF7 breast; 18.8% in the assay on HCT-116 colon; 29.6% in the assay on HCC-2998 colon; 18.3% in the assay on KM12 colon.
For `N=C(N)c1ccc(-c2ccc(-c3ccc(F)cc3)s2)s1`, the growth was -32.6% (active) with SR leukemia; -18.6% (active) in the assay with RPMI-8226 leukemia; -54.7% (active) with OVCAR-8 ovarian; -23.8% (active) in the assay on OVCAR-4 ovarian; 80.5% with SK-OV-3 ovarian; -27.5% (active) in the assay on IGROV1 ovarian. The growth in the assay with OVCAR-3 ovarian is -57.8% (active); in the assay with HS 578T breast, 84.6%; with NCI/ADR-RES ovarian, -33.3% (active); with T-47D breast, -38.2% (active); in the assay on BT-549 breast, 80%; in the assay on MDA-MB-435 melanoma it was -88.7% (active). For the same compound, the growth in the assay with SW-620 colon was -65.2% (active); with MCF7 breast, -67% (active); in the assay on HCT-116 colon, -57.3% (active); in the assay with HCC-2998 colon it was -73.3% (active); in the assay with KM12 colon, -76.1% (active).
For the compound `O=C(/C=C/C12c3ccccc3C(c3ccccc31)C1C(=O)NC(=O)C12)c1ccccn1` (stereo not given), the growth in the assay on SR leukemia was -8.33% (active); in the assay with RPMI-8226 leukemia, -27.6% (active); in the assay with OVCAR-8 ovarian it was 1.98% (active); with OVCAR-4 ovarian it was 35.3%; in the assay with IGROV1 ovarian, -12.3% (active); with OVCAR-3 ovarian it was -8.72% (active). The growth with HS 578T breast is 40.1%; in the assay on NCI/ADR-RES ovarian it was 11.3%; with T-47D breast, 9.45% (active); with BT-549 breast it was 11%; in the assay with MDA-MB-435 melanoma, -23.7% (active); with SW-620 colon, -1.62% (active). Moreover, the growth in the assay on MCF7 breast was 10.4%; in the assay with HCT-116 colon, -65% (active); in the assay with HCC-2998 colon, 16.5%; in the assay on KM12 colon, 1.06% (active).
For the compound `CC(/C=C1\SC(=S)N(CC(=O)NC(Cc2c[nH]c3ccccc23)C(=O)O)C1=O)=C\c1ccccc1` (stereo not given), the growth in the assay on SR leukemia is 108%; in the assay with RPMI-8226 leukemia, 105%; in the assay on OVCAR-8 ovarian, 100%; in the assay with OVCAR-4 ovarian, 101%; in the assay with SK-OV-3 ovarian, 105%; in the assay with IGROV1 ovarian, 101%. Besides, the growth with OVCAR-3 ovarian was 108%; in the assay with HS 578T breast, 103%; in the assay with NCI/ADR-RES ovarian, 103%; in the assay with T-47D breast, 106%; in the assay with BT-549 breast, 105%; in the assay with MDA-MB-435 melanoma, 104%. Besides, the growth with SW-620 colon was 104%; with MCF7 breast it was 94.8%; in the assay with HCT-116 colon it was 112%; in the assay on HCC-2998 colon, 103%; in the assay on KM12 colon it was 107%.
Regarding `Clc1ccc(-c2nc(-c3c[nH]c4ncccc34)cs2)cc1`, the growth in the assay on SR leukemia was 85.4% [100 µM]; with RPMI-8226 leukemia, 91.4% [100 µM]; in the assay with OVCAR-8 ovarian, 29.7% [100 µM]; in the assay on OVCAR-4 ovarian, 28.3% [100 µM]; in the assay with SK-OV-3 ovarian, 29.3% [100 µM]; in the assay on IGROV1 ovarian it was 72.7% [100 µM]. In addition, the growth in the assay with OVCAR-3 ovarian was 68.7% [100 µM]; in the assay with HS 578T breast, 44.3% [100 µM]; with NCI/ADR-RES ovarian, 41.2% [100 µM]; in the assay with T-47D breast, 62.4% [100 µM]; with BT-549 breast, 47.2% [100 µM]; in the assay on MDA-MB-435 melanoma, 89.2% [100 µM]. The growth is 74.3% [100 µM] in the assay with SW-620 colon; 66.7% [100 µM] with MCF7 breast; 38.6% [100 µM] in the assay on HCT-116 colon; 90.2% [100 µM] in the assay on HCC-2998 colon; 76.1% [100 µM] with KM12 colon.
Regarding `CCc1cccc(Sc2cc(C(=O)N3Cc4ccc(OCCN(C)C)cc4C3)ccc2O)c1`, the growth in the assay on SR leukemia is 19.9%; in the assay with RPMI-8226 leukemia, 29.3%; in the assay on OVCAR-8 ovarian, 24.1%; in the assay on OVCAR-4 ovarian, 53.2%; with SK-OV-3 ovarian, 37.7%; with IGROV1 ovarian it was 59.8%. Further, the growth was 67.3% in the assay with OVCAR-3 ovarian; 95.4% in the assay with HS 578T breast; 50.4% in the assay with NCI/ADR-RES ovarian; 37.2% with T-47D breast; 70.1% with BT-549 breast; 64.1% in the assay on MDA-MB-435 melanoma. Also, the growth with SW-620 colon is 41.9%; with MCF7 breast, 24.8%; in the assay with HCT-116 colon, 49.5%; in the assay with HCC-2998 colon, 75%; in the assay on KM12 colon, 23.5%.
`CCCCCCC(=O)Nc1ncc(Cc2ccc(C)cc2)s1`: the growth in the assay with SR leukemia was 20.4%; in the assay with RPMI-8226 leukemia, 40.1%; in the assay on OVCAR-8 ovarian, 45.5%; in the assay with OVCAR-5 ovarian it was 58.1%; in the assay on OVCAR-4 ovarian, 50.1%; in the assay with OVCAR-3 ovarian it was 8.65% (active). The growth in the assay with HS 578T breast is 21.7%; in the assay with NCI/ADR-RES ovarian, 29%; in the assay with T-47D breast it was 35.4%; with BT-549 breast, 59.1%; with MDA-MB-435 melanoma, -25.9% (active); with SW-620 colon it was 22.4%. Further, the growth with MCF7 breast was 24.7%; with HCT-116 colon it was 33.3%; with HCC-2998 colon, 70.3%; in the assay with KM12 colon it was 30.7%.
